The record followed here is PubChem BioAssay AID687001 (Broad Institute, 2013).

Measured potencies and affinities stand elsewhere. Calls of active or inactive are those of the source.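 The calls were made as follows: active = signal-lowering compounds whose fitted half-maximal concentration is at or below twice the top tested dose in every run; inconclusive = runs disagree, flat 30 to 70% inhibition, or poor curve fit; inactive = the rest.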

Chain of Protein S100-A4 (Homo sapiens) (P26447 whole entry, looked up): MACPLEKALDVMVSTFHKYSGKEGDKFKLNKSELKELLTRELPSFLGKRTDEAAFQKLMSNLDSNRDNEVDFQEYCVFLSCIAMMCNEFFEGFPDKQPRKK

The assay addresses Protein S100-A4 (Homo sapiens) (UniProt P26447). Briefly: S100A4-myosin IIA binding inhibitor potency, dose response, biochemical, fluorescence polarization, cherry-picked hits (AID 687001). As to conditions: FP, S100A4/TAMRA-myosin IIA peptide binding; series mostly up to 11 µM. For orientation: Fluorescence polarisation rises when a labelled molecule tumbles more slowly, as on binding a larger partner.
With `C[C@@H]1CN([C@H](C)CO)S(=O)(=O)c2ccc(-c3cccnc3)cc2O[C@@H]1CN(C)C(=O)CC1CC1`, the compound was classed as inactive. On to `Cc1noc(C)c1NC(=O)Nc1ccc2c(c1)C(=O)N([C@H](C)CO)C[C@@H](C)[C@@H](CN(C)S(=O)(=O)c1ccc(Cl)cc1)OCCCC[C@H](C)O2`, for which the call was inactive. With `COc1ccc(CNC(=O)CNC(=O)[C@@H]2Cc3ccccc3CN2)cc1` the entry was “inactive”; with `CCOC(=O)C1(C)CCCN1C(=O)c1ccc(C(F)(F)F)nc1C` (stereo unspecified), “inactive”; with `COc1cc(/C=C/C(=O)OCC(=O)N2c3ccccc3NC(=O)C2(C)C)cc(OC)c1OC`, “inactive”. The entry for `CC(=O)N1[C@H](C(=O)NCCCN(C)C)[C@@H](CO)[C@@H]2Cn3c(ccc(-c4cccc(F)c4)c3=O)[C@@H]21` is “inactive”.

Regarding `O=C(N[C@H]1CC[C@@H](CCNS(=O)(=O)Cc2ccccc2)O[C@H]1CO)c1ccccc1F`, the compound was classed as inactive. With `C[C@H](NC(=O)C[C@@H]1C[C@@H]2c3cc(NC(=O)Nc4ccc(C(F)(F)F)cc4)ccc3O[C@@H]2[C@@H](CO)O1)c1ccccc1` the entry was “inactive”; with `C[C@@H]1CN([C@@H](C)CO)C(=O)c2cccc(NC(=O)Nc3cccc4ccccc34)c2O[C@H]1CN(C)C(=O)Nc1ccccc1`, “inactive”.

Consider `O=C(COC(=O)Cc1ccc(F)cc1)Nc1ccc2[nH]c(=O)[nH]c2c1`, for which the compound was classed as inactive.

With `C[C@@H]1CN([C@@H](C)CO)C(=O)c2cc(NC(=O)C3CC3)ccc2O[C@@H]1CN(C)Cc1ccc(Cl)c(Cl)c1`, the outcome was inactive. As to `COc1cccc(S(=O)(=O)N2CC[C@@H]3[C@@H](CO)Nc4ccc(C#Cc5ccccc5)cc4[C@@H]32)c1`, the result was inactive. With `CCOc1cc(/C=N/NC(=O)c2ccc(N(C)S(=O)(=O)c3ccccc3)cc2)ccc1OC` the entry was “inactive”; with `C=CCn1c(C)nnc1SCC(=O)Nc1ccccc1C(=O)NC1CC1`, “inactive”. With `Cc1ccc(CNS(=O)(=O)c2ccc(C)s2)cc1` the entry was “inactive”. On to `C[C@H]1CN([C@@H](C)CO)C(=O)c2cc(Br)cnc2O[C@H]1CN(C)C(=O)c1ccccc1F`, for which the compound was classed as inactive. The entry for `O=C(NC1CCCC1)N1CCCCN2[C@@H](CO)[C@@H](c3ccc(-c4cccnc4)cc3)[C@@H]2C1` is “inactive”. The entry for `CCS(=O)(=O)Nc1ccc2c(c1)C(=O)N(C)C[C@@H](OC)[C@@H](C)CN(C(C)=O)[C@H](C)CO2` is “inactive”.

Consider `CCCCNC(=O)CNC(=S)N(CCCN1CCOCC1)Cc1cccs1`, for which the result was inactive. With `CC(=O)N1[C@H](C(=O)N[C@H](C)c2ccccc2)[C@@H](CO)[C@@H]2Cn3c(cccc3=O)[C@@H]21` the entry was “inactive”. With `CON(C)S(=O)(=O)c1cccc(C(=O)Nc2cccc(S(=O)(=O)NC3=NCCCCC3)c2)c1` the entry was “inactive”; with `O=C1SCCC1NC(=O)C(c1ccccc1)c1ccccc1` (stereo unspecified), “inactive”. The entry for `S=c1[nH]nc(-c2cc(-c3ccsc3)n[nH]2)n1-c1ccccc1` is “inactive”; for `CCc1nc2c(OCc3ccccc3OC)cccn2c1N(C)C(=O)C(C)C` it is “inactive”. For the compound `CC1CCCCC12NC(=O)N(CC(=O)OCC(=O)Nc1ccc(F)cc1[N+](=O)[O-])C2=O` (stereo unspecified), the compound was classed as inactive. With `O=C(NCCC1CCCCN1S(=O)(=O)c1cccs1)C(=O)Nc1ccc(F)cc1` (stereo unspecified) the entry was “inactive”.

On to `COC(=O)C[C@@H]1CC[C@H](NC(=O)c2cnccn2)[C@@H](CO)O1`, for which the call was inactive. With `COc1ccc(S(=O)(=O)Nc2ccc3c(c2)C(=O)N([C@H](C)CO)C[C@H](C)[C@H](CN(C)C(=O)Nc2ccccc2)OCCCC[C@H](C)O3)cc1`, the call was inactive. Take `O=C(CSc1ccc([N+](=O)[O-])cn1)Nc1ccc2c(c1)OCO2`: the outcome was inactive. For the compound `COc1ccc(CN2CCC(C(=O)Nc3ccc(Oc4cccnc4)cc3)CC2)c(C)c1C`, the result was inactive. For the compound `N#Cc1cccc(-c2ccc3c(c2)[C@@H]2[C@@H](CCN2C(=O)c2ccncc2)[C@@H](CO)N3)c1`, the compound was classed as inactive. With `CC(C)C#Cc1ccc([C@H]2[C@@H](CO)N(C(=O)c3cccc(F)c3)[C@H]2C#N)cc1` the entry was “inactive”; with `COc1ccc(C)cc1NC(=O)CN1CCN(c2ccccn2)CC1`, “inactive”; with `COc1cc(Cl)ccc1OCc1cc(C(=O)N2CCCCCCC2)no1`, “inactive”. With `COc1ccc(S(=O)(=O)N(C)C[C@@H]2OCCCC[C@@H](C)Oc3ccc(NC(=O)Nc4ccc(C(F)(F)F)cc4)cc3C(=O)N([C@H](C)CO)C[C@@H]2C)cc1` the entry was “inactive”. For the compound `COCCN(C(=O)COC(=O)COc1ccc2ccccc2c1)c1c(N)n(Cc2ccccc2)c(=O)[nH]c1=O`, the result was inactive.
